Test results: the antibiotic and cytotoxicity screens of Wong et al. (2023)
Out of some 39,000 compounds screened, about 500 (1.3%) were called active. The full list was thinned out, with actives kept by preference.

test system: S. aureus RN4220; assay: growth inhibition call (relative growth <= 0.2); conditions: 50 µM

Growth inhibition call, active:
CC[C@@H]1OC(=O)C[C@@H](O)[C@H](C)[C@@H](O[C@@H]2O[C@H](C)[C@@H](O)[C@H](N(C)C)[C@H]2O)[C@@H](CCN2C[C@H](C)C[C@H](C)C2)C[C@@H](C)C(=O)/C=C/C(C)=C\[C@@H]1CO[C@@H]1O[C@H](C)[C@@H](O)[C@@H](OC)[C@H]1OC
CC[C@H]1OC(=O)C[C@@H](O)[C@H](C)[C@@H](O[C@@H]2O[C@H](C)[C@@H](O[C@H]3C[C@@](C)(O)[C@@H](O)[C@H](C)O3)[C@H](N(C)C)[C@H]2O)[C@@H](CC=O)C[C@@H](C)C(=O)/C=C/C(C)=C/[C@@H]1CO[C@@H]1O[C@H](C)[C@@H](O)[C@@H](OC)[C@H]1OC
CO[C@H](CN(C)C(=O)C1CCOCC1)[C@@H](C)CN(C(=O)Nc1ccc(C(F)(F)F)cc1)[C@@H](C)CO
CC(C)c1onc(-c2c(Cl)cccc2Cl)c1COc1ccc(/C=C/c2cccc(C(=O)O)c2)c(Cl)c1
C1CCC(C(C[C@H]2CCCCN2)C2CCCCC2)CC1
Cc1onc(-c2ccccc2Cl)c1C(=O)NC1C(=O)N2C1SC(C)(C)C2C(=O)[O-].[Na+] (stereo not given)
CCCC[P+](CCCC)(CCCC)Cc1ccc(NC(=O)[C@H](Cc2ccc3ccccc3c2)N/C(=N/C2CCCCC2)NC2CCCCC2)cc1
CCCCc1nc(-c2ccc(OCCCN(CC)CC)cc2)cn1-c1ccc(Oc2ccc(Cl)cc2)cc1
C[C@@H]1CN([C@H](C)CO)C(=O)CCCn2nncc2CO[C@H]1CN(C)C(=O)Nc1cccc(C(F)(F)F)c1
COC(=O)[C@H]1c2cc3c(c(O)c2[C@@H](O[C@@H]2O[C@H](C)[C@H](OC)[C@](C)(OC)[C@@H]2OC)C[C@@]1(C)O)C(=O)c1c(O)cc2c(c1C3=O)O[C@H]1O[C@@]2(C)[C@@H](O)[C@H](N(C)C)[C@@H]1O
O=C(O)P(=O)(O)O

Growth inhibition call, inactive:
C[C@H]1CN([C@@H](C)CO)C(=O)c2cc(NC(=O)NC3CCCCC3)ccc2O[C@H]1CN(C)Cc1ccc(Cl)c(Cl)c1
C[C@@H]1CN([C@@H](C)CO)C(=O)c2cc(/C=C/c3ccccc3)cnc2O[C@@H]1CN(C)C(=O)C1CCOCC1
Cc1noc(C)c1NC(=O)N(C)C[C@H]1OCCCC[C@@H](C)Oc2ccc(NC(=O)CCC(F)(F)F)cc2C(=O)N([C@@H](C)CO)C[C@@H]1C
CC1(C)[C@@H](OC(=O)CCC(=O)O)CC[C@]2(C)[C@H]3C(=O)C=C4[C@@H]5C[C@@](C)(C(=O)O)CC[C@]5(C)CC[C@@]4(C)[C@]3(C)CC[C@@H]12
CC1=C(/C=C/C(C)=C/C=C/C(C)=C/C=C/C=C(C)/C=C/C=C(C)/C=C/C2=C(C)CCCC2(C)C)C(C)(C)CCC1
C[C@@H]1CN([C@@H](C)CO)C(=O)c2cc(NC(=O)Nc3cccc4ccccc34)ccc2O[C@@H]1CN(C)S(=O)(=O)c1ccc(F)cc1
C[C@H]1CN([C@@H](C)CO)C(=O)Cc2cc(NC(=O)Cn3cnnn3)ccc2O[C@H]1CN(C)C(=O)Nc1ccccc1
COc1ccc2c3c([nH]c2c1)[C@H](CO)N(C[C@]13CCN(CC1)CC1CCCC1)C(=O)Nc1cccc(c1)F
CCCN(C)C[C@@H]1OCCCC[C@@H](C)Oc2ccc(NC(=O)Nc3ccc(C(F)(F)F)cc3)cc2C(=O)N([C@H](C)CO)C[C@@H]1C
Cc1noc(C)c1NC(=O)Nc1ccc2c(c1)C(=O)N([C@H](C)CO)C[C@H](C)[C@@H](CN(C)C(=O)C1CCCCC1)OCCCC[C@@H](C)O2
COc1cc(O)c(C(=O)O)c(O)c1
CCCCCCCCCCCCCCCC(=O)OCC(NC(=O)C(Cl)Cl)C(O)c1ccc([N+](=O)[O-])cc1 (stereo not given)
COc1ccccc1[C@@H](NC(=O)C1CCN(CCOc2ccc(Cl)cc2Cl)CC1)c1ccccn1
C[C@@H]1CN([C@H](C)CO)C(=O)c2cc(NC(=O)Nc3ccc4c(c3)OCO4)ccc2O[C@@H](C)CCCCO[C@@H]1CN(C)C(=O)CCC(F)(F)F
C[C@@H]1CN([C@@H](C)CO)C(=O)c2cc(NC(=O)NC3CCCCC3)ccc2O[C@@H]1CN(C)Cc1ccc(Oc2ccccc2)cc1
C[C@@H]1CN([C@@H](C)CO)C(=O)c2cc(NC(=O)CCN3CCOCC3)ccc2O[C@@H]1CN(C)C(=O)Nc1ccccc1
Cc1noc(C)c1S(=O)(=O)Nc1ccc2c(c1)C(=O)N([C@H](C)CO)C[C@H](C)[C@@H](CN(C)Cc1ccncc1)O2
C[C@@H](O)c1cccc(C(F)(F)F)c1
O=C(C[C@H]1C=C[C@H](NC(=O)c2cccc(F)c2)[C@@H](CO)O1)NCCN1CCCC1
OCc1cn(-c2ccccc2)nn1
C[C@H]1CN([C@@H](C)CO)C(=O)c2cccc(NS(=O)(=O)c3cn(C)cn3)c2O[C@@H]1CN(C)Cc1ccc(C(=O)Nc2ccccc2N)cc1
Cn1sccc1=O
COc1ccc(CN(C)C[C@@H]2OCCCC[C@H](C)Oc3ccc(NC(=O)CCC(F)(F)F)cc3C(=O)N([C@H](C)CO)C[C@H]2C)cc1
C[C@@H]1CN([C@H](C)CO)C(=O)Cc2cc(NC(=O)CCN3CCOCC3)ccc2O[C@@H]1CN(C)C(=O)Nc1ccc2c(c1)OCO2
COc1ccc(S(=O)(=O)Nc2ccc3c(c2)C(=O)N([C@@H](C)CO)C[C@H](C)[C@H](CN(C)C(=O)Nc2ccccc2)OCCCC[C@H](C)O3)cc1
N=C(N)c1ccc(C(N)=O)cc1
COc1ccc(NC(=O)Nc2cccc3c2O[C@@H](CN(C)C(=O)Nc2ccc(C(F)(F)F)cc2)[C@@H](C)CN([C@@H](C)CO)C3=O)cc1
CC(OC1OCCN(C(C)c2nc(=O)[nH][nH]2)C1c1ccc(F)cc1)c1cc(C(F)(F)F)cc(C(F)(F)F)c1 (stereo not given)
COc1ccc(NC(=O)N(C)C[C@@H]2OCCCC[C@H](C)Oc3ccc(NC(=O)Cc4ccccc4)cc3C(=O)N([C@@H](C)CO)C[C@@H]2C)cc1
COc1cc(C=O)ccc1O
CO[C@@H]1CN(C)C(=O)c2cc(NC(=O)Nc3ccc(Cl)cc3)ccc2OC[C@@H](C)N(C(=O)Nc2c(C)noc2C)C[C@@H]1C
[N-]=[N+]=N[C@]1(CO)O[C@@H](n2ccc(N)nc2=O)[C@@H](O)[C@@H]1O
O=c1[nH]c(=O)n(C2CC(O)C(CO)O2)cc1I (stereo not given)
Cn1c(=O)c2c(nc(NCCO)n2C)n(C)c1=O
C[C@H]1CN([C@@H](C)CO)C(=O)Cc2cc(NS(=O)(=O)c3cn(C)cn3)ccc2O[C@@H]1CN(C)C(=O)Nc1ccc2c(c1)OCO2
C[C@H]1CN([C@@H](C)CO)C(=O)c2cc(NC(=O)Nc3cccc4ccccc34)ccc2O[C@H]1CN(C)C(=O)Nc1ccccc1
C[C@@H]1CN([C@@H](C)CO)C(=O)Cc2cc(NS(=O)(=O)c3ccc(Cl)cc3)ccc2O[C@@H]1CN(C)C(=O)Nc1ccc(C(F)(F)F)cc1
OC[C@H]1O[C@@H]2O[C@H]3[C@H](O)[C@@H](O)[C@@H](O[C@H]4[C@H](O)[C@@H](O)[C@@H](O[C@H]5[C@H](O)[C@@H](O)[C@@H](O[C@H]6[C@H](O)[C@@H](O)[C@@H](O[C@H]7[C@H](O)[C@@H](O)[C@@H](O[C@H]1[C@H](O)[C@H]2O)O[C@@H]7CO)O[C@@H]6CO)O[C@@H]5CO)O[C@@H]4CO)O[C@@H]3CO
COc1ccccc1C#Cc1cnc2c(c1)C(=O)N([C@@H](C)CO)C[C@H](C)[C@@H](CN(C)S(=O)(=O)c1cn(C)cn1)O2
Cc1cc(C)c(S(N)(=O)=O)cc1S(N)(=O)=O
Cn1cnc(CCNC(=O)C[C@@H]2CC[C@H]3[C@@H](COC[C@@H](O)CN3C(=O)Nc3ccc(Cl)cc3)O2)c1
C[C@H](O)C#Cc1cnc2c(c1)C(=O)N([C@@H](C)CO)C[C@@H](C)[C@H](CN(C)Cc1cncnc1)O2
O=C(CCCCCC(=O)Nc1ccccc1O)N/N=C/C[P+](c1ccccc1)(c1ccccc1)c1ccccc1
COc1ccc(S(=O)(=O)Nc2ccc3c(c2)C(=O)N([C@@H](C)CO)C[C@H](C)[C@@H](CN(C)S(C)(=O)=O)OCCCC[C@@H](C)O3)cc1
C[C@@H]1CN([C@H](C)CO)C(=O)c2cccc(NC(=O)Nc3ccc(F)cc3)c2O[C@H]1CN(C)C(=O)Nc1ccc(C(F)(F)F)cc1
O=C(N[C@@H](c1ccc(-c2ccccc2)cc1)c1cnccn1)C1CCN(Cc2ccc(Cl)c(Cl)c2)CC1
CCS(=O)(=O)Nc1ccc2c(c1)C(=O)N(C)[C@H]1CC[C@@H](CC(=O)NCc3ccc(OC)cc3)O[C@@H]1CO2
Cc1cccnc1[C@H](c1ccc(F)cc1)N(C)C(=O)C1CCN(CCn2cnc3c2c(=O)n(C)c(=O)n3C)CC1
COc1ccccc1CNC(=O)C[C@H]1CC[C@@H]2[C@H](COC[C@H](O)CN2C(=O)Nc2ccc(Cl)cc2)O1
